USP1 inh – USP1/UAF1 (human) deubiquitinase inhibition. O94782. recombinant USP1/UAF1, Ub-Rhodamine cleavage fluorescence. Potency, µM (titrated, usually from 57.1 µM), without a hit: at the highest dose activity change, negative = inhibition, usual class: inhibitors. 0.23% of 390,000 active; also: potency is read from the fitted curve at half-maximal effect; nearly all actives have a fitted effect of over 60% in size
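Step one: compound is pinned into 1nM USP1/UAF1 in HEPES pH 7.8 buffer with TCEP. Step two: 15 min room-temperature incubation. Step three: Ub-Rho (150nM final) starts cleavage, tracked by fluorescence over six one-minute reads.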
PLK1 PBD inh – PLK1 (human) polo-box domain binding inhibition | P53350 | Plk1 PBD binding of FITC phosphopeptide, fluorescence polarization | Potency, µM, for inactives: max response, negative = inhibition, most hits filed as inhibitors | 2.8% of 360,000 active; also: potency is read from the fitted curve at half-maximal effect; series mostly up to about 57 µM; nearly all actives have a fitted effect of over 65% in size
WRN inhibitor – WRN helicase (human) inhibition; WRN helicase unwinding, fluorescent forked duplex, kinetic; 0.46% of 360,000 active; Potency, µM (series often up to 114 µM), inactives show at the highest dose activity change, negative = inhibition, most hits filed as inhibitors; AID 651768; also: potency is read from the fitted curve at half-maximal effect; nearly all actives have a fitted effect of over 55% in size
Target sequence (Q14191 whole entry, looked up): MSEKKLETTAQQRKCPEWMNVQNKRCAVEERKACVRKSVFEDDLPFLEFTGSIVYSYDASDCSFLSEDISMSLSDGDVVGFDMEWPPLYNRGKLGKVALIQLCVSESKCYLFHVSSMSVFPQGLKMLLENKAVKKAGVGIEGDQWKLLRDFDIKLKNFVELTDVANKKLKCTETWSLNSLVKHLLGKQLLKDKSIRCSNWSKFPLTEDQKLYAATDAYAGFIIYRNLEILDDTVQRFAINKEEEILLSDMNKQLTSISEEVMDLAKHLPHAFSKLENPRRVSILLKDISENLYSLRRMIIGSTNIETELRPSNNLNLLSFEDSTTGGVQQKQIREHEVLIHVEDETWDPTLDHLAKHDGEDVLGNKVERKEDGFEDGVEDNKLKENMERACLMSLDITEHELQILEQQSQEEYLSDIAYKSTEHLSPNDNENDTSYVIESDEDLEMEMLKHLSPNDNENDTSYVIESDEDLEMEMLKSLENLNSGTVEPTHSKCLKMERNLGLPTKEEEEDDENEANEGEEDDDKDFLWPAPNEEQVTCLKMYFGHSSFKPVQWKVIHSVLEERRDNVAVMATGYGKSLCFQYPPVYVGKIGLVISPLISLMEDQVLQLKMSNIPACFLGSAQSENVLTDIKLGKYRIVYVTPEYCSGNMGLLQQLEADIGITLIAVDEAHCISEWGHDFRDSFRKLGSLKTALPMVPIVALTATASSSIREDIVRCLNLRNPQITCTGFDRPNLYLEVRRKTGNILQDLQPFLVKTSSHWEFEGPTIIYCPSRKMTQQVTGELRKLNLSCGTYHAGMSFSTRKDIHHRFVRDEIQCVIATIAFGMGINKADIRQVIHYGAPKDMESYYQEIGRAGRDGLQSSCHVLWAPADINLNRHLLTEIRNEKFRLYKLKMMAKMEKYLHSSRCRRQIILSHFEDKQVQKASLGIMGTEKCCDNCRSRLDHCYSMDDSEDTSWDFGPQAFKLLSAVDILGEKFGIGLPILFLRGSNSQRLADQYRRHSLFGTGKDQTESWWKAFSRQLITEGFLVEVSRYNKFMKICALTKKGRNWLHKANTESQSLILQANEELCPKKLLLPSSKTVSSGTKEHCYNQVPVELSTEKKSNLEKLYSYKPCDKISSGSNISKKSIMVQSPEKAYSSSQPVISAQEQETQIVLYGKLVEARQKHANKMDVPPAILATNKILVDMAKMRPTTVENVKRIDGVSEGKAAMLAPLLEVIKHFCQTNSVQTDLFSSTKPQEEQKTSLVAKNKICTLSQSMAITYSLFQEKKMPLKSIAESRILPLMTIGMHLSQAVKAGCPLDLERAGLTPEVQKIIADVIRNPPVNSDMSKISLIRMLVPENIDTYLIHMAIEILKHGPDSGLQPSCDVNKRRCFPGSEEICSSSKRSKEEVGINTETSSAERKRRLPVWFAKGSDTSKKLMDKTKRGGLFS
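WRN at 20 nM final was preincubated with compound for 15 min at room temperature; reaction started with 100 nM forked duplex oligonucleotide carrying fluorophore and quencher plus 2 mM ATP (final). Unwinding followed kinetically by red fluorescence (ex 525/em 598 nm).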
USP2a inh – blocks human ubiquitin-specific protease USP2a; O75604; USP2 core, Ub-CHOP2 coupled fluorogenic reporter, 485/531; Potency, µM (top dose mostly 38.3 µM), without a hit: top-dose activity change, negative = inhibition, usual class: inhibitors; 0.01% of 330,000 active;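 also: potency is read from the fitted curve at half-maximal effect; plate controls were DMSO wells for no effect and full inhibition by NEM control for full effect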
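Deubiquitinase activity read as fluorescence (485/531 nm) after Ub-CHOP2 cleavage activates the enterokinase reporter on its substrate; USP2 core 10nM, Ub-CHOP2 and substrate 25nM each, 30min compound preincubation then 60min RT; data normalized to NEM, curves fitted.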
PI5P4Ka inh – PI5P4K alpha (human) kinase inhibition; P48426; PI5P4Kalpha enzyme, ADP-Glo luminescence, 60 min; stronger effect = lower value; max response, %; 1.2% of 330,000 active; AID 652105; active = max response of -50% or lower; inconclusive = between -30% and -50%; inactive = -30% or higher; also: value at the top dose of about 77 µM
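ADP-Glo luminescence end-point read after a 60 min room-temperature kinase reaction of PI5P4Kalpha plus substrate, initiated with ATP at 5 microM final. Buffer: 0.038 M HEPES pH 7.4, EGTA, 0.1% CHAPS, 5% DMSO.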
Starred values were filed as active, the others as inactive; ? = inconclusive; . = not tested or not shown; [ ] = dose if it differs, or a comment. Compounds with a hit are over-represented: about 3.3% of the library has one in this group of screens. Unless noted, calls follow the shape of the dose curve; as a rule, active = well fitted curve in the direction sought with a large enough effect; inconclusive = small, poorly fitted or top-dose-only effect, or another doubt; inactive = no such curve, though single readings can be large; an effect the other way counts as inactive or inconclusive. Unless noted, % is scaled to controls: 0 for no effect and ±100 for the full control effect.

SMILES	USP1 inh	PLK1 PBD inh	WRN inhibitor	USP2a inh	PI5P4Ka inh
O=C(COc1ccc(Br)cc1)N/N=C1/SCC(=O)N1Cc1ccco1	-11.1%	23.8µM*	?	0.6%	-66.9*
CC(=Nc1cc(C(=O)c2ccccc2)ccc1N)C1=C(O)CC(C)(C)CC1=O	3.6%	29.9µM*	-2.0%	1.6%	0.7
COc1ccc(S(=O)(=O)N2CCC(C(=O)N[C@H](C(=O)N3CCCCCC3)C(C)C)CC2)cc1	-11.4%	-1.8%	3.5%	0.3%	3.9
CC1(C)CC(c2nc(-c3ccc(Cl)cc3)cs2)CCS1 (stereo not given)	-13.4%	-1.0%	-9.8%[57.1 µM]	-7.1%	3.3
CCc1cccc(NS(=O)(=O)c2ccc(-n3cccn3)cc2)c1	-18.4%	29.9µM*	-5.3%	2.9%	-1.4
COc1ccc(NC(=O)CN2CCN(c3ccc(F)cc3)CC2)cc1	-11.2%	29.9µM*	4.4%	1.8%	-7.9
CN(C(=O)CSc1nc2ccccc2n1CC(=O)N(C)c1ccc(F)cc1)c1ccccc1	-9.6%	.	.	.	.
O=c1c(N2CCOCC2)coc2ccccc12	-16.0%	0.2%	0.1%	9.6%	-2.9
COc1cccc(-c2cn3c(n2)sc2cc(C(=O)NCCc4ccc(OC)c(OC)c4)ccc23)c1	-9.1%	.	.	.	.
C/C=C\C(=O)Nc1cccc(C2=NOC3(C2)C[C@H](C(N)=O)N(C(=O)/C=C/CC)C3)c1 (stereo not given in full)	-7.7%	7.2%	-7.5%	8.6%	10.6
CN(C)CCCNS(=O)(=O)c1ccc(N2CCC(c3ccc(Cl)cc3)=N2)cc1	.	.	.	-0.2%	.
CCOc1ccc(C(=S)NC2CCCCC2)cc1OCC	-6.1%	5.97µM*	4.3%	-1.6%	?
C=CCn1c(COc2ccc(Cl)cc2)nnc1SCC(=O)N/N=C/c1cccc(O)c1	-22.1%	-1.5%	-6.5%	-0.4%	-0.7
O=C1NC(=O)/C(=C/c2cc3c(cc2Br)OCO3)S1	-26.0%	-29.2%	-24.3%	0.4%	?
O=C(NCc1ccc(F)cc1)C1CCC(CNS(=O)(=O)c2ccccc2)CC1 (stereo not given)	-14.2%	26.7µM*	-0.1%	3.8%	-0.9
CCC1(CC)NC(=O)N(CC(=O)Nc2sc3c(c2C(N)=O)CCC3)C1=O	-11.0%	-25.1%	?	-0.8%	-69.6*
CCOc1c(O)ccc(/C=C2\SC(=S)NC2=O)c1[N+](=O)[O-]	?	29.9µM*	-9.0%[11.6 µM]	-1.5%	-101.1*
COc1ccc(NC(=O)CSc2nc(O)cc(=O)[nH]2)c(OC)c1	-5.0%	23.8µM*	-1.7%	6.5%	-7.1
Cc1ccc(C(=O)CSc2nnc(-c3ccco3)n2Cc2ccccc2)cc1	-7.1%	2.67µM*	?	-7.8%	-50.7*
Nc1c(C(=O)Nc2ccc(OC(F)(F)F)cc2)nnn1Cc1ccccc1	-31.0%	.	.	.	.
COc1ccc(NC(=O)C(C/C=C(/C)Cl)C(C)=O)cc1 (stereo not given)	-9.2%	3.77µM*	-1.6%	2.4%	-25.5
COc1ccc(S(=O)(=O)N(C)CC(=O)Nc2ccccc2SC)cc1	-5.1%	-7.8%	-3.5%	-1.1%	8.8
CCc1c(C)sc(NC(=O)c2cc(C)no2)c1C#N	?	29.9µM*	0.3%	0.1%	-17.8
CCC(C)Sc1nc2c(c(=O)[nH]c(=O)n2C)n1Cc1ccc(Cl)cc1 (stereo not given)	-2.4%	-27.2%	-8.6%[57.1 µM]	3.7%	-0.2
CC(=O)Nc1cccc(NC(=O)c2ccc(C(=O)Nc3cccc(NC(C)=O)c3)nc2)c1	-18.8%	-10.1%	-3.9%	8.6%	-4.3
SMILES	USP1 inh	PLK1 PBD inh	WRN inhibitor	USP2a inh	PI5P4Ka inh
Nc1nc(NCc2ccc(Cl)cc2)nc(NCCO)c1[N+](=O)[O-]	?	-10.3%	-5.2%	-1.3%	-57.4*
Cc1ccc(-n2ncc3c(NCCC4=CCCCC4)ncnc32)cc1	-9.3%	.	.	.	.
O=C(O)C/C(=C\c1cc2c(cc1Br)OCO2)c1nc2ccccc2s1	-4.1%	23.8µM*	-9.6%[11.6 µM]	-5.3%	-23.7
CCN(CC)CCOC(=O)c1ccc(NC(=O)c2cc3cccc(OC)c3oc2=O)cc1	-4.2%	.	.	.	.
COc1ccccc1CNC(=O)Cn1ncn2c(cc3sccc32)c1=O	-18.4%	.	.	.	.
COc1ccc(S(=O)(=O)N2CCOCC2)cc1NC(=O)CSc1n[nH]c(C(C)C)n1	?	26.7µM*	-3.4%	-4.1%	-26.6
O=C(CN1C(=O)COc2ccc(S(=O)(=O)Nc3ccccc3)cc21)Nc1cccc(Cl)c1	-31.6%	.	.	.	.
O=C(CCCCCN1C(=O)CCC1=O)Nc1ccc2c(c1)OCO2	-17.3%	23.8µM*	2.2%	1.4%	-23.0
Cc1ccc(NC(=O)NCCOCCn2c(=O)oc3ccccc32)c(C)c1	-9.1%	.	.	.	.
O=C1c2ccccc2C(=O)c2c(NCCCN(CCO)CCO)cccc21	-9.2%	?	25.1µM*	1.6%	0.3
Fc1cnc(Cl)nc1NC1CCCCC1	-17.9%	21.2µM*	6.5%	-2.3%	4.8
COc1cc(OC)c(C2CC(=O)N3CN(c4ccccc4C)CSC3=C2C#N)cc1OC (stereo not given)	.	.	.	3.0%	.
O=C(NCCc1ccc(Cl)cc1)c1cc(-c2ccccn2)nc2ccccc12	-11.6%	18.9µM*	-2.7%	4.2%	9.8
Cc1ccc(S(=O)(=O)c2nnn3c2nc(NCc2cccs2)c2sccc23)cc1C	-16.6%	.	.	.	.
Cc1ccc(S(=O)(=O)N(CC(=O)Nc2c(C)cccc2C)c2cccc(Cl)c2)cc1	-16.0%	.	.	.	.
CCCN(C(=O)c1c(C)oc2ncn(CC(C)C)c(=O)c12)c1ccccc1C	-28.7%	.	.	.	.
O=C(CC1Oc2ccccc2NC1=O)NCc1ccccc1 (stereo not given)	-7.4%	21.2µM*	5.4%	-2.2%	0.1
O=C(Nc1nnc(C2CC2)s1)C1Cc2ccccc2CN1S(=O)(=O)c1cccs1 (stereo not given)	?	-18.5%	-18.0%[57.1 µM]	-2.5%	-60.0*
O=C(CC1N=C2c3ccccc3N=C(SCc3cccc(Cl)c3)N2C1=O)NC1CCCCC1 (stereo not given)	4.0%	.	.	.	.
S=c1[nH]nc(NC2CCCCC2)s1	-11.9%	-26.3%	13.2%	.	-69.9*
O=C(COC(=O)C1CCC(=O)N1)Nc1ccc(Oc2ccccc2)cc1 (stereo not given)	-9.3%	-5.0%	5.6%	-0.2%	-9.6
O=C(Cn1cc(S(=O)(=O)Cc2ccc(F)cc2)c2ccccc21)NCCc1ccccc1	-13.1%	.	.	.	.
O=C(NC1CCCCCC1)C(=S)NCCc1ccccc1	-10.2%	10.6µM*	-6.9%[57.1 µM]	2.2%	1.3
COc1ccc(CCCc2nnc(SCC(=O)Nc3ccc(F)cc3)o2)cc1C	-8.7%	.	.	.	.
CCOc1ccc(CCn2c3c(c(=O)[nH]c2=O)C(NC(=O)c2ccccc2)(C(F)(F)F)C(=O)N3)cc1OCC (stereo not given)	-20.0%	.	.	.	.
SMILES	USP1 inh	PLK1 PBD inh	WRN inhibitor	USP2a inh	PI5P4Ka inh
Cn1c(SCC(=O)c2ccc(-c3ccccc3)cc2)nnc1-c1ccco1	?	-4.3%	-11.0%	-22.9%	-61.7*
O=C(NN1C(=O)/C(=C/c2cccs2)SC1=S)c1cccnc1	-26.1%	-14.7%	-10.5%	-0.8%	-23.3
CN(C)c1ccc(C=C2C=Cc3ccccc32)cc1	-15.5%	3.7%	-0.8%	.	21.6
COc1ccc(-c2nc(CS(=O)(=O)CC(=O)Nc3cccc(C(C)=O)c3)c(C)o2)cc1	-17.7%	-14.7%	-10.9%	3.0%	-0.1
O=[N+]([O-])c1cc(Cl)cc(/C=N/NC(=S)Nc2ccc(S(=O)(=O)N3CCOCC3)cc2)c1O	?	16.8µM*	-31.9%[11.6 µM]	1.7%	-85.0*
COc1ccc(Cc2nnc(NCCO)[nH]c2=O)cc1	?	3.7%	1.3%[57.1 µM]	2.8%	-4.4

Bioassay records from PubChem.
